Results taken from the supplement of paper PMC13094657.
± gives the standard deviation of the averaged measurements.

How the values were obtained:
MDA-MB-231 [1] = test: cell viability relative to vehicle unstimulated control (fraction); higher = more viable cells; conditions: pre-treatment time: 18 h then 24 h IFNg/TNF
MDA-MB-231 [2] = test: kynurenine production, fold change vs DMSO IFNg/TNF control; higher = more kynurenine produced (less inhibition); conditions: pre-treatment time: 18 h then 24 h IFNg/TNF
In short: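 MDA-MB-231 cells (7 × 10^4/well, 96-well plates, seeded 24 h earlier) were pre-treated 18 h with each natural product in 0.1% DMSO, then stimulated 24 h with IFNγ (1 U/ml) and TNF (6.25 ng/ml) at 37°C. Supernatant kynurenine was read at 492 nm after trichloroacetic acid and p-dimethylaminobenzaldehyde treatment, against 0–100 μM standards. Kynurenine production is the fold change over cytokine-stimulated vehicle wells on the same plate, averaged over duplicate plates in the first screening round.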
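For cell viability relative to vehicle unstimulated control in this document: viability of the cells left after supernatant collection, read with Deep Blue dye added for 4 h, as absorbance at 570 nm minus 600 nm.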

Structure (SMILES) | cell viability (MDA-MB-231 [1]) | kynurenine production (MDA-MB-231 [2])
O=C(/C=C/c1ccc(O)c(O)c1)O[C@H](Cc1ccc(O)c(O)c1)C(=O)O [Rosmarinic acid] (compound dose: 10 uM) | 1.11 ± 0.14 | 0.908 ± 0.18
C[C@@H]1O[C@@H](O[C@@H]2[C@H](O)[C@@H](O)[C@H](O[C@H]3CC[C@@]4(C)C(CC[C@]5(C)C4C=C[C@]46OC[C@@]7(CCC(C)(C)CC74)[C@@H](O)C[C@]65C)C3(C)C)O[C@@H]2CO[C@@H]2O[C@H](CO)[C@@H](O)[C@H](O)[C@H]2O)[C@H](O)[C@H](O)[C@H]1O (some centres undefined) [Saikosaponin C] (compound dose: 10 uM) | 0.928 ± 0.063 | 1.13 ± 0.18
COC(=O)C1=CO[C@@H](O[C@@H]2O[C@H](CO)[C@@H](O)[C@H](O)[C@H]2O)[C@@H]2C(CO)=C[C@H](O)[C@H]12 [Methyl deacetylasperulosidate] (compound dose: 10 uM) | 0.956 ± 0.085 | 1.15 ± 0.1
C=C1C(=O)O[C@H]2[C@H]1CC/C(C)=C/CC[C@@]1(C)O[C@@H]21 [Parthenolide] (compound dose: 10 uM) | 0.933 ± 0.034 | 0.309 ± 0.064
CC(CCC(OC1OC(COC2OC(CO)C(O)C(O)C2O)C(O)C(O)C1OC1OC(CO)C(O)C(O)C1O)C(C)(C)O)C1CCC2(C)C3CC=C4C(CCC(OC5OC(COC6OC(CO)C(O)C(O)C6O)C(O)C(O)C5O)C4(C)C)C3(C)C(=O)CC12C (centres undefined) [11-oxo-mogroside V] (compound dose: 10 uM) | 1.1 ± 0.12 | 1.33 ± 0.053
C[C@@H]1O[C@@H](O[C@H]2[C@H](O[C@H]3CC[C@@]4(C)[C@@H](CC[C@]5(C)[C@@H]4CC=C4[C@@H]6CC(C)(C)CC[C@]6(C(=O)O[C@@H]6O[C@H](CO[C@@H]7O[C@H](CO)[C@@H](O)[C@H](O)[C@H]7O)[C@@H](O)[C@H](O)[C@H]6O)CC[C@]45C)[C@]3(C)CO)OC[C@H](O)[C@@H]2O)[C@H](O)[C@H](O[C@@H]2O[C@H](CO)[C@@H](O[C@@H]3O[C@H](CO)[C@@H](O)[C@H](O)[C@H]3O)[C@H](O)[C@H]2O)[C@H]1O [Macranthoidin B] (compound dose: 10 uM) | 0.9895 ± 0.0011 | 0.787 ± 0.18
CC(=O)O[C@H]1C(=O)[C@@]2(C)[C@H]([C@H](OC(=O)c3ccccc3)[C@]3(O)C[C@H](OC(=O)[C@H](O)[C@@H](NC(=O)c4ccccc4)c4ccccc4)C(C)=C1C3(C)C)[C@]1(OC(C)=O)CO[C@@H]1C[C@@H]2O [7-epi-Taxol] (compound dose: 10 uM) | 0.791 ± 0.032 | 0.3 ± 0.026
CC1CCC2(O)C(C)(C)C3CCC2(C)C1C3 (centres undefined) [Patchouli alcohol] (compound dose: 10 uM) | 0.994 ± 0.013 | 1.04 ± 0.064
C[C@H](CC[C@@H](O)C(C)(C)O)[C@H]1CC[C@@]2(C)[C@@H]3CC=C4[C@@H](CC[C@H](O)C4(C)C)[C@]3(C)[C@H](O)C[C@]12C [Mogrol] (compound dose: 10 uM) | 0.939 ± 0.051 | 0.905 ± 0.15
CC1(C)[C@@H](O[C@H]2O[C@H](C(=O)O)[C@@H](O)[C@H](O)[C@H]2O[C@@H]2O[C@H](C(=O)O)[C@@H](O)[C@H](O)[C@H]2O)CC[C@]2(C)[C@H]3C(=O)C=C4[C@@H]5C[C@@](C)(C(=O)O)CC[C@]5(C)CC[C@@]4(C)[C@]3(C)CC[C@@H]12 [Glycyrrhizic acid] (compound dose: 10 uM) | 1.05 ± 0.075 | 0.842 ± 0.057
C=C1C(=O)O[C@H]2C[C@H](C)C(/C=C/C(C)=O)=CC[C@H]12 [Xanthatin] (compound dose: 10 uM) | 0.66 ± 0.18 | 0.13 ± 0.042
C[C@@H]1O[C@@H](O[C@@H]2[C@@H](O)[C@H](O[C@H]3CC[C@]4(C)[C@H]5CC=C6[C@@H]7CC(C)(C)CC[C@]7(C(=O)O[C@@H]7O[C@H](CO)[C@@H](O)[C@H](O)[C@H]7O)CC[C@@]6(C)[C@]5(C)CC[C@H]4C3(C)C)O[C@H](C(=O)O)[C@H]2O)[C@H](O)[C@H](O)[C@H]1O (compound dose: 10 uM) | 0.941 ± 0.015 | 0.932 ± 0.11
C=C1[C@H](OC(=O)C(C)C)[C@@H](O)[C@@H](OC(C)=O)C(C)(C)/C=C/[C@H](C)[C@H](OC(C)=O)[C@@]2(O)C[C@@](C)(OC(C)=O)[C@H](OC(=O)c3ccccc3)[C@@H]2[C@H]1OC(C)=O [Jatrophane 4] (compound dose: 10 uM) | 1.1 ± 0.017 | 0.7528 ± 0.0061
CC(=O)OC1C2C(OC(=O)c3ccccc3)C(C)CC2(OC(C)=O)C(=O)C(C)=CC2C(CCC13CO3)C2(C)C (centres undefined) [Euphorbia factor L25] (compound dose: 10 uM) | 1.057 ± 0.0038 | 0.911 ± 0.07
O=c1cc(-c2ccc(O)c(O)c2)oc2c([C@@H]3O[C@H](CO)[C@@H](O)[C@H](O)[C@H]3O)c(O)cc(O)c12 [Orientin] (compound dose: 10 uM) | 0.922 ± 0.069 | 0.918 ± 0.1
C[C@@H]1CC[C@@]2(OC1)O[C@H]1C[C@H]3[C@@H]4CC=C5C[C@@H](O[C@@H]6O[C@H](CO)[C@@H](O)[C@H](O[C@@H]7O[C@H](CO)[C@@H](O)[C@H](O)[C@H]7O)[C@H]6O[C@@H]6O[C@@H](C)[C@H](O)[C@@H](O)[C@H]6O)CC[C@]5(C)[C@H]4CC[C@]3(C)[C@H]1[C@@H]2C [Gracillin] (compound dose: 10 uM) | 0.0777 ± 0.08 | 0.202 ± 0.016

Structure (SMILES) | cell viability (MDA-MB-231 [1]) | kynurenine production (MDA-MB-231 [2])
C=C(CC[C@@H](C(=O)O)[C@H]1[C@H](O)C[C@@]2(C)C3=C(CC[C@]12C)[C@@]1(C)CC[C@H](OC(C)=O)C(C)(C)[C@@H]1CC3)C(C)C [Pachymic acid] (compound dose: 10 uM) | 0.862 ± 0.1 | 0.872 ± 0.093
COC(=O)C1=C2CCOC3=C2C2=C1C(=O)[C@@H]1C[C@H]4N(C[C@@H](CC3)[C@@]24C)C[C@H]1C [Daphnicyclidin D] (compound dose: 10 uM) | 0.948 ± 0.076 | 0.831 ± 0.18
CC1(C)CC[C@]2(C(=O)O[C@@H]3O[C@H](CO)[C@@H](O)[C@H](O)[C@H]3O)CC[C@]3(C)C(=CC[C@@H]4[C@@]5(C)CC[C@H](O[C@@H]6O[C@H](C(=O)O)[C@@H](O)[C@H](O)[C@H]6O)C(C)(C)[C@@H]5CC[C@]43C)[C@@H]2C1 [Chikusetsusaponin Iva] (compound dose: 10 uM) | 0.986 ± 0.01 | 0.788 ± 0.14
C[C@@H]1O[C@@H](OC[C@H]2O[C@@H](Oc3c(-c4ccc(O)c(O)c4)oc4cc(O)cc(O)c4c3=O)[C@H](O)[C@@H](O)[C@@H]2O)[C@H](O)[C@H](O)[C@H]1O [Rutin] (compound dose: 10 uM) | 0.867 | 0.755 ± 0.058
C[C@@H]1CC[C@H]2C(C)(C)[C@H]3C[C@@]12CC[C@@]3(C)O [Cedrol] (compound dose: 10 uM) | 0.977 ± 0.06 | 1.06 ± 0.019
C=C1CCC[C@]2(C)CC[C@@H](C(C)(C)O)C[C@@H]12 [Beta-Eudesmol] (compound dose: 10 uM) | 1.077 ± 0.0077 | 0.904 ± 0.14
C[C@]1(O)C[C@@H](O)[C@]2(O)C=CO[C@@H](O[C@H]3O[C@H](CO)[C@@H](O)[C@H](O)[C@H]3O)[C@@H]21 [Harpagide] (compound dose: 10 uM) | 1.02 ± 0.016 | 0.747 ± 0.068
CC1=CC[C@@H](C(C)(C)O)CC1 [(-)-α-terpineol] (compound dose: 10 uM) | 0.979 ± 0.044 | 0.913 ± 0.057
Cc1cc(O)cc(O[C@@H]2O[C@H](CO)[C@@H](O)[C@H](O)[C@H]2O)c1 [Orcinol glucoside] (compound dose: 10 uM) | 1.05 ± 0.027 | 0.821 ± 0.095
CC1=CC23C(=O)C(C=C4COC(C)(C)OC4C2(O)C1O)C1C(CC3C)C1(C)C (centres undefined) [Ingenol-5,20-acetonide] (compound dose: 10 uM) | 0.948 ± 0.042 | 1.07 ± 0.082
CC(=O)O[C@H]1/C(CO)=C\C[C@H]2[C@@H](/C=C(/C)C(=O)[C@@]3(OC(C)=O)C[C@H](C)[C@H](OC(=O)c4ccccc4)[C@H]13)C2(C)C [Euphorbia factor L24] (compound dose: 10 uM) | 1.09 ± 0.022 | 0.911 ± 0.078
CC1(C)[C@@H](O[C@H]2O[C@H](C(=O)O)[C@@H](O)[C@H](O)[C@H]2O[C@@H]2O[C@H](C(=O)O)[C@@H](O)[C@H](O)[C@H]2O)CC[C@]2(C)[C@H]3C(=O)C=C4[C@@H]5C[C@@](C)(C(=O)O)CC[C@]5(C)CC[C@@]4(C)[C@]3(C)CC[C@@H]12 [Dipotassium glycyrrhizinate] (compound dose: 10 uM) | 0.924 ± 0.031 | 0.808 ± 0.21
COc1cc2c(cc1O)C(Cc1ccc(O)cc1)[N+](C)(C)CC2 (centres undefined) [Magnocurarine] (compound dose: 10 uM) | 1.02 ± 0.014 | 0.937 ± 0.083
CC(C)=CCC[C@](C)(O)[C@@H]1CC=C(C)CC1 [alpha-Bisabolol] (compound dose: 10 uM) | 0.9925 ± 0.0046 | 0.79 ± 0.15
CC(C)=CCC[C@](C)(O[C@@H]1O[C@H](CO[C@@H]2O[C@H](CO)[C@@H](O)[C@H](O)[C@H]2O)[C@@H](O)[C@H](O)[C@H]1O)[C@H]1CC[C@]2(C)[C@@H]1[C@H](O)C[C@@H]1[C@@]3(C)CC[C@H](O[C@@H]4O[C@H](CO)[C@@H](O)[C@H](O)[C@H]4O[C@@H]4O[C@H](CO)[C@@H](O)[C@H](O)[C@H]4O)C(C)(C)[C@@H]3CC[C@]12C [Ginsenoside Rb1] (compound dose: 10 uM) | 1.02 | 1.08 ± 0.11
C/C=C(/C)C(=O)O[C@H]1C(C)=C[C@]23C(=O)[C@@H](C=C(COC(C)=O)[C@@H](O)[C@]12O)[C@H]1[C@@H](C[C@H]3C)C1(C)C [20-O-Acetylingenol-3-angelate] (compound dose: 10 uM) | 1.1 ± 0.091 | 0.874 ± 0.053
